Screening results deposited in PubChem by The Scripps Research Institute Molecular Screening Center.
Sampled rows, rich in hits. Any-hit rate of the full collection: about 3.2%.
rCAG binder = binds r(CAG) RNA repeats; r(CAG) RNA repeat, TO-PRO-1 dye displacement fluorescence; AID 651821; 1.3% of 370,000 active; inhibition, % at 3 µM;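 active means inhibition above the plate cutoff, the mean of all test compounds on that plate plus 3 SD, cut at about 35% in these data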;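 further: higher means more dye released from RNA so lower well fluorescence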
PG9 Ab binder = small molecules binding HIV-1 gp120 antibody PG9. TR-FRET gp120-PG9 antibody binding. 0.43% of 360,000 active. AID 624416. inhibition, % at 6.7 µM; in the data active means inhibition above about 8.5%
MsrA inh = bovine MsrA inhibition; inhibition, % at 15.5 µM; AID 651718; 0.75% of 360,000 active; purified bovine MsrA, absorbance read-out; in the data active means inhibition above about 4.5%
HGIII-sPLA2 inh = Blocks human group III sPLA2 activity; 0.56% of 370,000 active; QFRET BODIPY PC-A2 liposome hydrolysis, fluorescence; AID 743126; inhibition, % at 12.2 µM;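 active means inhibition above mean plus 3 SD of compounds lying within the high and low control bounds, cut at about 19% in these data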
Target sequence (Q9NZ20 whole entry, looked up): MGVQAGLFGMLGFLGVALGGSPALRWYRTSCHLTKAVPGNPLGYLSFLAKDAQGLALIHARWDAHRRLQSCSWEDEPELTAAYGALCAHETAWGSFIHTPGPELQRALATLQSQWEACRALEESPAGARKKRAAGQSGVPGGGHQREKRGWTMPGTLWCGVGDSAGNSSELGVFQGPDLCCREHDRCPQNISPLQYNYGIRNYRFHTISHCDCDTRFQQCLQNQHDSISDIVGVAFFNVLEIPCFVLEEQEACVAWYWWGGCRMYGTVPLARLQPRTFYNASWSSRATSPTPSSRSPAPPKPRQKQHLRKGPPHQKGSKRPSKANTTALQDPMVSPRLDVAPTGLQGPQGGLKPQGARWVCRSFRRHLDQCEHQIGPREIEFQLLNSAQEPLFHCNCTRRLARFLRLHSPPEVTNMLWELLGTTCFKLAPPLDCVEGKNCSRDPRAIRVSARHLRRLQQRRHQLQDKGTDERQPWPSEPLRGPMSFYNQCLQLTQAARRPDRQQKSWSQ
bovine MsrA act = activates bovine MsrA enzyme; activation, % at 10.6 µM; 0.3% of 360,000 active; purified bovine MsrA, absorbance read-out; in the data active means activation above about 7.5%
rCAG binder conf = r(CAG) RNA repeat binding, confirmation; shares compounds with rCAG binder; TO-PRO-1 dye displacement fluorescence; inhibition, % at 3 µM; 70% of 4,300 active; AID 652065;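 active means inhibition above a per-plate cutoff, the mean inhibition of sample wells plus 3 SD, cut at about 35% in these data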;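 further: loss of TO-PRO-1 fluorescence as compound displaces dye from 1x1 AA loop RNA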
dCAG dye counter = DNA CAG dye complex inhibition counter-screen; d(CAG) DNA oligo TO-PRO-1 dye displacement, fluorescence; shares compounds with rCAG binder; 94% of 4,300 active; inhibition, % at 3 µM;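 active means inhibition above its plate's cutoff, the mean test-well inhibition plus 3 SD, cut at about 4.8% in these data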;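 further: hits displace the dye from DNA and so lower well fluorescence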
DNA CAG DR = disrupts DNA CAG TO-PRO-1 complex in dose response; shares compounds with rCAG binder; DNA CAG/GTC duplex TO-PRO-1 dye displacement fluorescence; IC50, µM; 20% of 250 active; AID 686960; in the data active means IC50 below about 10 µM
Hits are given with their value; i = inactive; nt = no result shown.

SMILES	rCAG binder	PG9 Ab binder	MsrA inh	HGIII-sPLA2 inh	bovine MsrA act	rCAG binder conf	dCAG dye counter	others
COc1ccc2[nH]c(C(=O)O)c(NS(=O)(=O)c3ccc(C)cc3C)c2c1	49	i	i	i	i	i	4.9
Cc1nc2ccc(S(=O)(=O)Nc3ccc(-c4nc5cccnc5s4)cc3)cc2s1	53	i	i	i	i	42	12
C/C(=N\NC(=O)CSc1nnc(-c2ccccc2)n1-c1ccc(C)cc1)c1ccc(-c2ccccc2)cc1	i	nt	nt	i	nt	nt	nt
Cc1ccc(NC(=O)CN2C(=O)S/C(=C\c3cc(C)n(-c4cccc(C(=O)O)c4)c3C)C2=O)cc1	72	i	i	i	i	71	32	DNA CAG DR=i
O=C(Nc1c(C(=O)O)[nH]c2ccccc12)c1cccc(C(F)(F)F)c1	39	i	i	i	i	i	i
N=c1c(S(=O)(=O)c2ccc(Cl)cc2)cc2c(=O)n3ccccc3nc2n1Cc1ccco1	36	i	i	i	i	56	25
COc1ccc(-c2nnc3n2N=C(c2cccc([N+](=O)[O-])c2)CS3)cc1	i	nt	nt	i	nt	nt	nt
O=C(NC1CCCCN(Cc2cccc(Cl)c2)C1=O)c1ccc2ccccc2c1 (stereo not given)	i	nt	nt	i	nt	nt	nt
CC(C)C[C@H](NC(=O)c1cccs1)C(=O)N1CCC[C@H]1C(=O)NCc1ccccc1	i	i	i	i	nt	nt	nt
Cc1oc2c(c(C)cc3oc(=O)c(CC(=O)N[C@@H](CC(C)C)C(=O)O)c(C)c32)c1C	43	i	i	i	i	i	6.3
O=C(Nc1ccc(N2C(=O)C3C4C=CC(C4)C3C2=O)cc1)Nc1nnc(C(F)(F)F)s1 (stereo not given)	55	i	i	i	i	40	16
N=C1/C(=C/c2ccc(-c3cccc(C(=O)O)c3)o2)C(=O)N=C2SC(CC(=O)N3CCOCC3)=NN12	i	i	i	i	i	nt	nt
O=C(O)Cc1c[nH]c2ccccc12	i	i	i	i	i	nt	nt
COc1ccc(Cl)cc1NC(=O)[C@@]1(CC(=O)O)CC(/C=C/c2ccccc2)=NO1	38	i	i	i	i	36	8.2
O=C(Cn1cnc2ccccc2c1=O)N1CCN(Cc2ccc(F)cc2)CC1	i	nt	nt	i	nt	nt	nt
C[C@H]1[C@H](NC(=O)c2cccc(C(F)(F)F)c2)CC[C@@]23CCCN2C(=O)CCC[C@@H]13	nt	nt	nt	i	nt	nt	nt
O=C(O)CN1C(=O)/C(=C\c2cccc(OCc3ccccc3)c2)SC1=S	81.3	i	i	i	i	72.1	35.3
O=S(=O)(CC1NCc2cc(F)ccc21)NCc1ccccc1 (stereo not given)	i	nt	nt	i	nt	nt	nt
Cc1ccc(-c2cc(C(=O)Nc3ccc(S(=O)(=O)Nc4ncccn4)cc3)[nH]n2)c(O)c1C	61.5	i	i	i	i	53.4	19.3
O=C(Nc1ccc(N2CCOCC2)cc1N1CCOCC1)c1cccs1	i	i	i	i	i	nt	nt
O=C(CCc1ccccc1)N[C@H]1[C@@H](OC(=O)c2cnccn2)CCC[C@]12C(=O)N(Cc1ccccc1)c1ccccc12	i	nt	nt	i	nt	nt	nt
COC(=O)c1ccc(-c2ccc(/C=N/NC(=O)CC3(C)OCCCO3)o2)cc1	i	i	i	i	i	nt	nt
Cc1cc2oc(C(=O)Nc3ccc(S(=O)(=O)Nc4nccs4)cc3)cc(=O)c2cc1Cl	77	i	i	i	i	87	48
Cc1noc(NS(=O)(=O)c2ccc(NC(=O)c3cc(S(=O)(=O)N(C)c4ccccc4)ccc3Cl)cc2)c1C	76.8	i	i	i	i	75.8	40.8
C/C(=N\NC(=O)c1ccc(-c2ccccc2)cc1)C1C(=O)c2ccccc2C1=O	47.0	i	i	i	i	82.8	49.5
SMILES	rCAG binder	PG9 Ab binder	MsrA inh	HGIII-sPLA2 inh	bovine MsrA act	rCAG binder conf	dCAG dye counter	others
Cn1c2c(c(=O)n(C)c1=O)C(C(F)(F)F)(C(F)(F)F)N=C(CCC1CCCCC1)N2	i	i	i	i	i	nt	nt
CC(=O)c1ccc(NC(=O)Nc2sc(NS(=O)(=O)c3ccccc3)nc2C)cc1	37.9	i	i	i	i	i	8.2
N=C1/C(=C\c2ccc(-c3cccc(C(=O)O)c3)o2)C(=O)N=C2SC=C(c3ccccc3)N12	85.8	i	i	i	i	91.3	69.9
COc1cc(/C=C(\C#N)C(=O)NC2CCCCC2)ccc1OCc1ccc(C(=O)O)cc1	39.9	i	i	i	i	38.0	9.2
Cc1cc2nc(-c3ccco3)c(Cc3ccccc3C(F)(F)F)n2c(C)c1Br	47.1	i	i	i	i	36.8	13.9
Cc1nc(NS(=O)(=O)c2ccccc2)sc1NC(=O)Nc1ccccc1	i	i	i	i	i	nt	nt
